What follows are molecules tested on glycogen synthase kinase-3 (GSK3A per assay name; protocol says GSK3B) (assay: compounds binding glycogen synthase kinase-3 – biochemical, small-molecule microarray, 635 nm fluorescence, GSK3A, primary screen (AID 1103; note: the record names both GSK3A and GSK3B)). Conditions: fluorescence 635 nm, higher = more signal.

CC(C)(C)OC(=O)CC[C@]1(C(=O)O)N=C(c2ccc(OCCCO)cc2)O[C@H]1c1ccccc1N=[N+]=[N-] was tested. Which composite z-score did it give?
Its composite z-score is 0.581.

Which composite z-score does the source give for COC(=O)C(CC#Cc1ccc2c(c1)[C@]1(C(=O)N2)[C@H](C(=O)O)[C@H]2C(=O)O[C@H](c3ccccc3)[C@H](c3ccccc3)N2[C@@H]1c1ccc(O)cc1)C(=O)OC here?
Its composite z-score is -0.266.

How did the composite z-score turn out when COCCOC(=O)N1C(=O)[C@@]2(c3cc(C#Cc4ccc(OC)cc4)ccc31)[C@H](c1ccc(O)cc1)N1[C@H](c3ccccc3)[C@H](c3ccccc3)OC(=O)[C@H]1[C@@H]2C(=O)NC[C@H](O)c1ccccc1 was run?
The composite z-score was 1.31.

CN1C(=O)C2C=CC(C(O)c3cccs3)N(Nc3ccccc3)C2C1=O (centres undefined) was tested. Which composite z-score did it give?
Its composite z-score is 0.0802.

How did the composite z-score turn out when CC(C)(C)OC(=O)CC[C@@]1(C(=O)NCC(O)CO)N=C(c2ccc(OCCCO)cc2)O[C@@H]1c1ccccc1N=[N+]=[N-] (some centres undefined) was run?
Its composite z-score is -0.454.

Which composite z-score does the source give for C[C@@H]1ON(c2cccc(C(=O)OC(C)(C)C)c2)[C@H](c2ccc(Br)cc2)[C@H]1C(=O)N1C(=O)OC[C@H]1Cc1ccccc1 here?
Its composite z-score is 0.962.

Which composite z-score does the source give for COc1ccc(C(=O)Nc2ccc(CN3C(=O)[C@@]4(O[C@@H](CCn5cc([C@H](O)c6ccccc6)nn5)[C@H]([Si](C)(C)c5ccc(OC)cc5)[C@H]4C)c4ccccc43)cc2)cc1 here?
Its composite z-score is 0.054.

Which composite z-score does the source give for CC(C)c1ccc(NN2C(C(O)c3cc(C(F)(F)F)cc(C(F)(F)F)c3)C=CC3C(=O)N(c4ccccc4)C(=O)C32)cc1 (centres undefined) here?
The composite z-score was 0.543.

Each molecule was assayed against Epidermal growth factor receptor (Homo sapiens) (UniProt P00533) (assay: compounds binding epidermal growth factor receptor – biochemical, small-molecule microarray, 635 nm fluorescence, primary screen (AID 1104;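 note: score merges 667 nm emission intensity with spot signal to noise over triplicate slides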)). Conditions: EGFR binding, higher = more signal.
Epidermal growth factor receptor (Homo sapiens), sequence (P00533 whole entry, looked up): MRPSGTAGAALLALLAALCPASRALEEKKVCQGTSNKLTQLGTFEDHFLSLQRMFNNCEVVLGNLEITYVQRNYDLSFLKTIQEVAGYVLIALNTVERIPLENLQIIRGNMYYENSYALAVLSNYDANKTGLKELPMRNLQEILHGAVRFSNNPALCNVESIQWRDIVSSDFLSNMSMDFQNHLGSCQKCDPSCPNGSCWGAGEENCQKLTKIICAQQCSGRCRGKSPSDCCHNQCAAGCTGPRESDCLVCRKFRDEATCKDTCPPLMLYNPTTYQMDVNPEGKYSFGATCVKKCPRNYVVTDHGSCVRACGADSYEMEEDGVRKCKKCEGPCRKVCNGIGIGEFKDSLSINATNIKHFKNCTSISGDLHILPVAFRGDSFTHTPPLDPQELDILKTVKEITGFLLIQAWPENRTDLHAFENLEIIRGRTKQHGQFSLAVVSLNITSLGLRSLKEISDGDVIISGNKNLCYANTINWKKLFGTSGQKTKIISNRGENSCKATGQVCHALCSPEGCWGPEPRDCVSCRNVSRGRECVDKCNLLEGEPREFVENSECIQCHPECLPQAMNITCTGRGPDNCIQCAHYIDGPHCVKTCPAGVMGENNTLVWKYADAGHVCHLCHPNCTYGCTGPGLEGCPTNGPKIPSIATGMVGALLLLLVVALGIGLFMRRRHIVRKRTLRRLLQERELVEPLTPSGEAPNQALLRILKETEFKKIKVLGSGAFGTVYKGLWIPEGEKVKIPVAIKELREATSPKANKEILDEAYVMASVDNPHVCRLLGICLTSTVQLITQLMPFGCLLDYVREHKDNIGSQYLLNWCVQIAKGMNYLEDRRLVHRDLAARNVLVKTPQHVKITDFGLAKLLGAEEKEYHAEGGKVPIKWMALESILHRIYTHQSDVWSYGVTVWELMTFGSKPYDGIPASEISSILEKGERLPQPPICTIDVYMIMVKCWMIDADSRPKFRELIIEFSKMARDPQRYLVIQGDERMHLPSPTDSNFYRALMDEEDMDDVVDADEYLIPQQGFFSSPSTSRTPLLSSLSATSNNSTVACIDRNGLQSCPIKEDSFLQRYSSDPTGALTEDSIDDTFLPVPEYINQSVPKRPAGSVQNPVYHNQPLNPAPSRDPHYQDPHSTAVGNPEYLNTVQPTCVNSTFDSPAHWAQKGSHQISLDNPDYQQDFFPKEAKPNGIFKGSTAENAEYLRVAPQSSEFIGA

Which composite z-score does the source give for CCCCC(=C=CC[C@@H](O)c1ccccc1OCCO)CCO here?
Its composite z-score is -0.903.

Which composite z-score does the source give for COc1ccc(C(O)C2C=CC3C(=O)NC(=O)C3N2Nc2ccccn2)c2ccccc12 (centres undefined) here?
The composite z-score was 0.307.

How did the composite z-score turn out when COc1cc(CO)cc(I)c1O[C@H]1C=C(C(=O)NCCO)C[C@@H](N(CCN2CCOCC2)C(=O)C2CCOC2)[C@@H]1O (some centres undefined) was run?
The composite z-score was -0.0432.

COC(=O)[C@@]1(Cc2ccc(F)cc2)[C@H]2c3cc(C(=O)N(C)C)n(Cc4ccc(S(C)(=O)=O)cc4)c3C[C@H]2CN1C(=O)c1ccccc1 was tested. Which composite z-score did it give?
The composite z-score was 0.603.

For CC(=O)n1cc(C(O)C2C=CC3C(=O)N(C)C(=O)C3N2Nc2ccccc2)c2ccccc21 (centres undefined), which composite z-score is on record?
The composite z-score was 1.27.

O=C1O[C@H](c2ccccc2)[C@H](c2ccccc2)N2[C@H]1[C@@H](C(=O)NC[C@H](O)c1ccccc1)[C@]1(C(=O)Nc3ccccc31)[C@H]2c1ccc(OCCO)cc1 was tested. Which composite z-score did it give?
Its composite z-score is -0.0151.

Which composite z-score does the source give for C=C(CCCC)C(=O)CC[C@H](OC(C)=O)c1cccc(OCCO)c1 here?
Its composite z-score is -0.961.

How did the composite z-score turn out when COCCOC(=O)N1C(=O)[C@@]2(c3cc(C#CC4=CCCCC4)ccc31)[C@H](C(=O)Nc1nc3ccccc3s1)[C@H]1C(=O)O[C@H](c3ccccc3)[C@H](c3ccccc3)N1[C@@H]2c1ccccc1OCCO was run?
Its composite z-score is 0.765.

For CN1C(=O)C2C=CC(C(O)c3cc(C(F)(F)F)cc(C(F)(F)F)c3)N(N3CCCCC3)C2C1=O (centres undefined), which composite z-score is on record?
The composite z-score was -0.448.

For CN(C)C(=O)[C@@]1(Cc2ccccc2)N=C(c2ccc(OCCCO)cc2)O[C@H]1c1ccccc1N=[N+]=[N-], which composite z-score is on record?
The composite z-score was 0.189.

Which composite z-score does the source give for [N-]=[N+]=NCc1ccccc1[C@@H]1OC(c2ccc(OCCCO)cc2)=N[C@]1(CCS(=O)(=O)c1ccccc1)C(=O)NCc1ccccc1 here?
Its composite z-score is 0.274.

With CCOC(=O)[C@H]1C/C=C/C[C@H](C(=O)OCC)C(=O)O[C@H]2[C@@H](OC)O[C@H](CO)[C@@H](OC(=O)Nc3ccc(C#N)cc3)[C@@H]2OC1=O as the molecule, how does the composite z-score read?
The composite z-score was -0.226.

Which composite z-score does the source give for C#CCN(Cc1ccccc1Br)C(/C=C/c1ccccc1)CO (centres undefined) here?
The composite z-score was -0.153.

For CC(C)[C@@H](CO)NC(=O)[C@H]1[C@@H](c2ccccc2)N(c2ccccc2)O[C@@H]1C, which composite z-score is on record?
Its composite z-score is -0.0881.

Which composite z-score does the source give for [N-]=[N+]=Nc1ccccc1C[C@]1(C(=O)NCC(O)CO)N=C(c2ccc(OCCCO)cc2)O[C@H]1c1ccccc1N=[N+]=[N-] (some centres undefined) here?
The composite z-score was -0.363.

C=CC[C@]1(C(=O)NCCCOC)N=C(c2ccc(OCCCO)cc2)O[C@H]1c1ccccc1N=[N+]=[N-] was tested. Which composite z-score did it give?
The composite z-score was -0.223.

With C=CCOC(=O)[C@H]1[C@@H]2C(=O)O[C@@H](c3ccccc3)[C@@H](c3ccccc3)N2[C@@H](c2ccc(OCCOC(=O)[C@H]3C[C@H]4C(=O)N5CCC[C@H]5C(=O)N4[C@H]3c3ccc(O)cc3)cc2)[C@]12C(=O)Nc1ccccc12 as the molecule, how does the composite z-score read?
The composite z-score was 0.999.

How did the composite z-score turn out when CN(C)CCCCCCNC(=O)[C@@H]1C[C@@H]2C(=O)N[C@@H](CCCCN)C(=O)N2[C@@H]1c1cccc(OCCO)c1 was run?
The composite z-score was 1.11.

Which composite z-score does the source give for COCCOC(=O)N1C(=O)[C@@]2(c3cc(C#Cc4ccc(OC)cc4)ccc31)[C@H](C(N)=O)[C@H]1C(=O)O[C@H](c3ccccc3)[C@H](c3ccccc3)N1[C@@H]2c1ccccc1OCCO here?
The composite z-score was 0.824.

With CCOC(=O)[C@H]1C/C=C/C[C@H](C(=O)OCC)C(=O)O[C@H]2[C@@H](OC)O[C@H](CO)[C@@H](OC(=O)Nc3cccc(F)c3)[C@@H]2OC1=O as the molecule, how does the composite z-score read?
Its composite z-score is -0.226.

Which composite z-score does the source give for CN1C(=O)C2C=CC(C(O)C3CC=CCC3)N(NC(=O)OC(C)(C)C)C2C1=O (centres undefined) here?
The composite z-score was 0.933.

Which composite z-score does the source give for COc1ccc(CCNC(=O)[C@@]2(Sc3ccc(C)cc3)CC(=O)N(C3CCCCC3)[C@@H]2c2ccc(CO)cc2I)cc1 here?
The composite z-score was 0.0902.

With COc1ccc(CCNC(=O)[C@@H]2c3ccccc3C(=O)N(C3Cc4ccccc4C3)[C@H]2c2ccc(CO)cc2)cc1 as the molecule, how does the composite z-score read?
Its composite z-score is -0.19.

CO[C@H]1O[C@H](CO)[C@@H](OC(=O)Nc2ccc(Br)cc2)[C@H](OC(=O)c2cc3ccccc3[nH]2)[C@H]1OC(=O)c1cc2ccccc2[nH]1 was tested. Which composite z-score did it give?
Its composite z-score is 0.408.

How did the composite z-score turn out when C=CCOC(=O)[C@H]1[C@@H]2C(=O)O[C@@H](c3ccccc3)[C@@H](c3ccccc3)N2[C@@H](c2ccc(OCCOC(=O)[C@H]3C[C@H]4C(=O)N[C@@H](CC(C)C)C(=O)N4[C@H]3c3ccc(O)cc3)cc2)[C@]12C(=O)Nc1ccc(I)cc12 was run?
Its composite z-score is 0.748.

O=C(NCC(F)(F)F)[C@@H]1c2ccccc2C(=O)N(C2CCCCC2)[C@H]1c1ccc(CO)cc1 was tested. Which composite z-score did it give?
Its composite z-score is -0.759.

CCCC=C(CCC)[C@@H](NC(=O)Oc1ccc(F)cc1)c1ccc(C(=O)OC)cc1 was tested. Which composite z-score did it give?
Its composite z-score is 0.267.

Which composite z-score does the source give for COC(=O)c1c(CC[C@@H](CO)NC(=O)N2CCC[C@H]2Cn2cc(-c3ccccn3)nn2)oc(C(C)=O)c1C(=O)OC here?
The composite z-score was 0.0417.

How did the composite z-score turn out when CC(C)(C)OC(=O)CC[C@]1(C(=O)O)N=C(c2ccc(OCCCO)cc2)O[C@H]1c1ccccc1N=[N+]=[N-] was run?
Its composite z-score is -0.143.

For COC(=O)C(CC#Cc1ccc2c(c1)[C@]1(C(=O)N2)[C@H](C(=O)O)[C@H]2C(=O)O[C@H](c3ccccc3)[C@H](c3ccccc3)N2[C@@H]1c1ccc(O)cc1)C(=O)OC, which composite z-score is on record?
Its composite z-score is -0.46.

With COCCOC(=O)N1C(=O)[C@@]2(c3cc(C#Cc4ccc(OC)cc4)ccc31)[C@H](c1ccc(O)cc1)N1[C@H](c3ccccc3)[C@H](c3ccccc3)OC(=O)[C@H]1[C@@H]2C(=O)NC[C@H](O)c1ccccc1 as the molecule, how does the composite z-score read?
The composite z-score was 0.769.

For CN1C(=O)C2C=CC(C(O)c3cccs3)N(Nc3ccccc3)C2C1=O (centres undefined), which composite z-score is on record?
The composite z-score was 0.007.

CC(C)(C)OC(=O)CC[C@@]1(C(=O)NCC(O)CO)N=C(c2ccc(OCCCO)cc2)O[C@@H]1c1ccccc1N=[N+]=[N-] (some centres undefined) was tested. Which composite z-score did it give?
Its composite z-score is -0.468.

How did the composite z-score turn out when C[C@@H]1ON(c2cccc(C(=O)OC(C)(C)C)c2)[C@H](c2ccc(Br)cc2)[C@H]1C(=O)N1C(=O)OC[C@H]1Cc1ccccc1 was run?
The composite z-score was 0.51.

COc1ccc(C(=O)Nc2ccc(CN3C(=O)[C@@]4(O[C@@H](CCn5cc([C@H](O)c6ccccc6)nn5)[C@H]([Si](C)(C)c5ccc(OC)cc5)[C@H]4C)c4ccccc43)cc2)cc1 was tested. Which composite z-score did it give?
Its composite z-score is -0.591.

CC(C)c1ccc(NN2C(C(O)c3cc(C(F)(F)F)cc(C(F)(F)F)c3)C=CC3C(=O)N(c4ccccc4)C(=O)C32)cc1 (centres undefined) was tested. Which composite z-score did it give?
Its composite z-score is -0.911.

Source: PubChem BioAssay
